The nature of assay [1]: ATG_PXRE_CIS: Attagene CIS-FACTORIAL HepG2 Assay for human Pregnane X Receptor Element (PXRE) (AID 2282957). The following applies: HepG2 Attagene CIS-FACTORIAL PXRE reporter, mRNA; actives raise or lower the signal. The method, boiled down: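 Using HepG2 transfected with multiple reporter transcription units, endogenous factor-driven transcription was scored as reporter mRNA after 24 h exposure.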

A short description of assay [2]: ATG_PPRE_CIS: Attagene CIS-FACTORIAL HepG2 Assay for human Peroxisome Proliferator-activated Response Element (PPRE) (AID 2282958). The following applies: HepG2 PPRE cis-element reporter, Attagene transcription factor profiling; actives raise or lower the signal. The method, boiled down:
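In this cell-based multiplex, a PPRE cis element drives a reporter sequence in transiently transfected HepG2 cells. Following 24 h treatment, labeled cDNA amplicons are sized and quantified by capillary electrophoresis, with DMSO defining baseline.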

A short description of assay [3]: ATG_RORE_CIS: Attagene CIS-FACTORIAL HepG2 Assay for human RAR-related Orphan Receptor Element (RORE) (AID 2282959). The note with it: HepG2 Attagene cis-factorial RORE reporter, mRNA; actives raise or lower the signal. In outline:
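Endogenous factor activity at a cis response element is read as reporter transcript levels in HepG2 cells, 24 h post-dose. Transcripts are quantified by RT-PCR with capillary electrophoresis, and data fitted in both directions against DMSO.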

The nature of assay [4]: ATG_Sox_CIS: Attagene CIS-FACTORIAL HepG2 Assay for human SRY-box transcription factor (SOX) (AID 2282960). The following applies: HepG2 Attagene cis-factorial SOX reporter, mRNA; actives raise or lower the signal. In outline:
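Measures mRNA induction of a SOX1-associated reporter in HepG2 after 24 h dosing. Fluorescently labelled RT-PCR fragments are separated by capillary electrophoresis, and gain or loss relative to DMSO control is fitted.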

Assay [5] addresses Transcription factor Sp1 (Homo sapiens) (UniProt P08047). Put plainly: ATG_Sp1_CIS: Attagene CIS-FACTORIAL HepG2 Assay for human Specificity Protein 1 (Sp1) (AID 2282961). The note with it: HepG2 Sp1 cis-reporter transcription, actives raise or lower the signal. In outline:
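Cells: HepG2, transiently transfected with cis-regulated multiplexed reporters. Exposure: 24 h. Detection: reporter transcripts amplified, fluorescently labeled, restriction-digested and sized by capillary electrophoresis. Analysis: bidirectional fit relative to DMSO.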

A short description of assay [6]: ATG_SREBP_CIS: Attagene CIS-FACTORIAL HepG2 Assay for human Sterol Regulatory Element Binding (SREBP) (AID 2282962). The note with it: HepG2 Attagene cis-factorial SREBP reporter, mRNA; actives raise or lower the signal. The method, boiled down:
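Endogenous factor activity is measured in HepG2 through multiplexed reporter units under cis-element control. Following a 24 h incubation, reporter transcripts are reverse-transcribed, PCR-amplified and sized by capillary electrophoresis; activity is fitted in both directions relative to DMSO.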

Assay [7] deals with Signal transducer and activator of transcription 3 (Homo sapiens) (UniProt P40763). Put plainly: ATG_STAT3_CIS: Attagene CIS-FACTORIAL HepG2 Assay for human Signal Transducer and Activator of Transcription 3 (STAT3) (AID 2282963). The following applies: HepG2, Attagene cis-factorial STAT3 reporter transcription; actives raise or lower the signal. In outline:
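Readout is reporter transcript quantified by RT-PCR and capillary electrophoresis, with 6-FAM primer extension and HpaI digestion. Total RNA is taken 24 h after dosing transiently transfected HepG2 carrying cis-regulated reporter units. Bidirectional fit against DMSO.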

A short description of assay [8]: ATG_TA_CIS: Attagene CIS-FACTORIAL HepG2 Assay for human TA Basal Promoter (AID 2282964). The note with it: HepG2 Attagene CIS-factorial TA basal promoter reporter; actives raise or lower the signal. In outline: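 Cis-factorial format in HepG2: reporters report endogenous factors, not chimeric Gal4 fusions. After 24 h treatment, reporter transcripts were measured by RT-PCR-capillary electrophoresis fluorescence, analysed bidirectionally versus DMSO.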

Assay [9] is described as follows: ATG_TCF_b_cat_CIS: Attagene CIS-FACTORIAL HepG2 Assay for human T-Cell-Factor with beta-catenin (TCF/b-cat) (AID 2282965). The following applies: HepG2 TCF/beta-catenin cis-reporter transcription, actives raise or lower the signal. In outline:
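Endogenous transcription factor activity is captured through cis-promoter reporter constructs transiently introduced into human HepG2 liver cells. Induced reporter mRNA is measured after 24 h and fitted bidirectionally relative to DMSO.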

The nature of assay [10]: ATG_TAL_CIS: Attagene CIS-FACTORIAL HepG2 Assay for human TAL Basal Promoter (AID 2282966).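 Note: background control endpoint measuring basal TAL promoter reporter mRNA not a specific factor.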 The note with it: HepG2 Attagene cis-factorial TAL promoter reporter; actives raise or lower the signal. In outline: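 After 24 hours of chemical exposure, transfected HepG2 cells yielded RNA that was converted to 6-FAM-labelled, HpaI-digested reporter fragments for capillary electrophoresis. Values derive from bidirectional fitting against DMSO controls.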

A short description of assay [11]: ATG_TGFb_CIS: Attagene CIS-FACTORIAL HepG2 Assay for human Transforming Growth Factor (TGF) (AID 2282967). The note with it: HepG2 Attagene CIS TGFb reporter, mRNA transcription; actives raise or lower the signal. In outline: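 Multiplexed cis-reporter HepG2 system, 24 h treatment; mRNA induction read by fluorescence after RT-PCR and CE; DMSO negative control, bidirectional curve fitting.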

The nature of assay [12]: ATG_VDRE_CIS: Attagene CIS-FACTORIAL HepG2 Assay for human Vitamin D Receptor Element (VDRE) (AID 2282968). The note with it: HepG2 VDRE cis-reporter transcription, actives raise or lower the signal. In outline:
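Readout is VDRE-driven reporter mRNA reflecting endogenous factor activity in human HepG2 cells, sampled 24 h post-dose. Quantification used labelled RT-PCR products separated by capillary electrophoresis; bidirectional analysis relative to DMSO.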

Assay [13] has as its target Estrogen receptor (Homo sapiens) (UniProt P03372). Put plainly: ATG_ERa_TRANS: Attagene TRANS-FACTORIAL HepG2 Assay for human Estrogen Receptor alpha (ERa) (AID 2282970; active = hit-call score of the fitted dose curve at least 0.9, where 1 is the maximum). The note with it: HepG2 Attagene TRANS ERa GAL4 reporter, mRNA. In outline:
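Liver-derived HepG2 cells expressing chimeric nuclear receptor-Gal4 proteins from transient transfection were exposed for 24 hours. Gain of reporter mRNA signal versus DMSO, read by capillary electrophoresis of FAM-labelled PCR products, was recorded.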

Assay [14] addresses X-box-binding protein 1 (Homo sapiens) (UniProt P17861). Kind of assay: ATG_Xbp1_CIS: Attagene CIS-FACTORIAL HepG2 Assay for human X-box Binding Protein 1 (XBP1) (AID 2282972). The following applies: HepG2 XBP1 cis-element reporter, Attagene multiplex; actives raise or lower the signal. The method, boiled down:
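Multiplexed cis-reporter readout in transfected HepG2 liver cells. Exposure lasted 24 hours. Activity in either direction was fitted against DMSO as negative control and baseline.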

The nature of assay [15]: ATG_M_19_TRANS: Attagene TRANS-FACTORIAL HepG2 Assay for M19 Transcription Factor (Internal Marker) (AID 2282974; active = hit-call score of the fitted dose curve at least 0.9, where 1 is the maximum). The note with it: HepG2 Attagene TRANS-FACTORIAL M19 internal marker reporter. The method, boiled down:
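Reporter mRNA induction was measured in transfected HepG2 cells 24 h after dosing. Endpoint fitted upward relative to DMSO and serves as a background control within the multiplexed TRANS panel.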

For assay [16], the target named is Nuclear receptor subfamily 1 group I member 3 (Homo sapiens) (UniProt Q14994). Put plainly: ATG_CAR_TRANS: Attagene TRANS-FACTORIAL HepG2 Assay for human Constitutive Androstane Receptor (CAR) (AID 2282969; active = hit-call score of the fitted dose curve at least 0.9, where 1 is the maximum;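 note: activators raise reporter mRNA above DMSO so AC50 marks induction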). The following applies: HepG2 Attagene TRANS-FACTORIAL CAR reporter. The method, boiled down: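 Signal is reporter mRNA induction relative to DMSO, measured 24 h after dosing by RT-PCR with fluorescent primer extension and capillary electrophoresis. Human HepG2 liver cells carried transiently transfected chimeric NR-Gal4/GAL4-UAS reporter constructs.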

Assay [17] concerns the target Estrogen-related receptor gamma (Homo sapiens) (UniProt P62508). Put plainly: ATG_ERRg_TRANS: Attagene TRANS-FACTORIAL HepG2 Assay for human Estrogen-Related Receptor gamma (ERRg) (AID 2282977; active = hit-call score of the fitted dose curve at least 0.9, where 1 is the maximum;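 note: hits increase reporter signal over DMSO so potencies reflect activators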). The following applies: HepG2 Attagene TRANS reporter, ERRg transactivation. In outline:
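Induction of reporter transcripts through a chimeric NR-Gal4 protein is quantified in transfected human HepG2 liver cells after 24 h chemical exposure, using RT-PCR with capillary electrophoresis detection and DMSO as baseline.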

The target in assay [18] is Glucocorticoid receptor (Homo sapiens) (UniProt P04150). Kind of assay: ATG_GR_TRANS: Attagene TRANS-FACTORIAL HepG2 Assay for human Glucocorticoid Receptor (GR) (AID 2282978; active = hit-call score of the fitted dose curve at least 0.9, where 1 is the maximum;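 note: activators score as hits since higher reporter transcript over DMSO is fitted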). The note with it: HepG2 Attagene TRANS GR reporter, mRNA transcription. The method, boiled down: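 Reporter transcript levels, detected by fluorescence after RT-PCR and capillary electrophoresis, served as the endpoint. HepG2 cells bearing transfected GAL4-UAS reporters responsive to NR-GAL4 chimeras were incubated with compound 24 h; DMSO defined baseline.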

Assay [19] addresses Steroid hormone receptor ERR1 (Homo sapiens) (UniProt P11474). Put plainly: ATG_ERRa_TRANS: Attagene TRANS-FACTORIAL HepG2 Assay for human Estrogen-Related Receptor alpha (ERRa) (AID 2282971; active = hit-call score of the fitted dose curve at least 0.9, where 1 is the maximum). The note with it: HepG2 Attagene TRANS reporter, ERRa transactivation. The method, boiled down: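 Reporter transcript induction was quantified by RT-PCR and capillary electrophoresis of FAM-labelled, HpaI-cut products after 24 h treatment of HepG2 cells carrying transiently transfected GAL4-UAS reporter units and an exogenous ERRa-Gal4 fusion; activity scored as increase over DMSO.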

The nature of assay [20]: ATG_GAL4_TRANS: Attagene TRANS-FACTORIAL HepG2 Assay for GAL4 (Internal Marker) (AID 2282976; active = hit-call score of the fitted dose curve at least 0.9, where 1 is the maximum). The note with it: HepG2 Attagene TRANS GAL4 internal marker reporter. In outline:
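First, HepG2 cells were transfected with reporter units under GAL4-UAS control. Next, they were treated with chemical for 24 h. Finally, RNA was reverse-transcribed, PCR-amplified, FAM-labelled and resolved by capillary electrophoresis, with induction scored against DMSO.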

Records with an inconclusive call do not appear. Active and inactive are the calls of the source. Rule for the calls, unless noted: active = hit-call score of the fitted dose curve at least 0.9, where 1 is the maximum; inactive = score below 0.9.

Estrogen receptor (Homo sapiens), sequence (P03372 whole entry, looked up, the tested form may be a part): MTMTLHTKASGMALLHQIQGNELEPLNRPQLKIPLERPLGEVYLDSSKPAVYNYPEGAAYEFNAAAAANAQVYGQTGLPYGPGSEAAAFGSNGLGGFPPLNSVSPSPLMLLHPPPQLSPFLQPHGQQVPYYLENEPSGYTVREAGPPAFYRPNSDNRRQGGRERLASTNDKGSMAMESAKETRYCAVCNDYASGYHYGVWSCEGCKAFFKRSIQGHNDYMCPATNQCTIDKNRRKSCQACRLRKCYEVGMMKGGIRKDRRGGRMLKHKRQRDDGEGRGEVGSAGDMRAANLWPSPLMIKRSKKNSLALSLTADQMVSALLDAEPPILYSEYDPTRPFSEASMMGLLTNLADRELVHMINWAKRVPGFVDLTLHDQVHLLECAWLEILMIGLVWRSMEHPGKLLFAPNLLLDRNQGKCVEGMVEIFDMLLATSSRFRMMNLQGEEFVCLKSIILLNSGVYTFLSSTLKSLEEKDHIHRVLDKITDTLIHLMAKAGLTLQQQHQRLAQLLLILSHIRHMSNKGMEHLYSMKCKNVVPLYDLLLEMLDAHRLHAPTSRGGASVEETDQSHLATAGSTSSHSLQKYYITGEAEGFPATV
Signal transducer and activator of transcription 3 (Homo sapiens), sequence (P40763 whole entry, looked up): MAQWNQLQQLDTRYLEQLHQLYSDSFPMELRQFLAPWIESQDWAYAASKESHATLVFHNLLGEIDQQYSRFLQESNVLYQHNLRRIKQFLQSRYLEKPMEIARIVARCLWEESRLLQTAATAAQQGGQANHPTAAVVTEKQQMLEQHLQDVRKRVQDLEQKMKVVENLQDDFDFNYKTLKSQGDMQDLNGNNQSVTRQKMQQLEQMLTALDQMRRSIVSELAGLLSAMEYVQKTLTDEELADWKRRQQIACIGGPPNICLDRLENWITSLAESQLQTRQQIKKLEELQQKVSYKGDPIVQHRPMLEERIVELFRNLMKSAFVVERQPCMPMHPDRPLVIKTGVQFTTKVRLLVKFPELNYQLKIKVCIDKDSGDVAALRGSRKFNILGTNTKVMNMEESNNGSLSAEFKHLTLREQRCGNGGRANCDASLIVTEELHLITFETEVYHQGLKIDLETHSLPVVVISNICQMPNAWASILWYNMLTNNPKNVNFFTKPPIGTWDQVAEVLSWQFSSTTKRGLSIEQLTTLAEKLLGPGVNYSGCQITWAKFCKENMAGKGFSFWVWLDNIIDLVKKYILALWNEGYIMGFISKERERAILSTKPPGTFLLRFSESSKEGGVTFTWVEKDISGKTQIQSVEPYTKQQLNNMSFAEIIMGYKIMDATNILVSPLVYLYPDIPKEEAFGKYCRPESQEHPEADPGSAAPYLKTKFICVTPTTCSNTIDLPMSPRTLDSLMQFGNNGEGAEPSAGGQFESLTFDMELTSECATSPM
Glucocorticoid receptor (Homo sapiens), sequence (P04150 whole entry, looked up, the tested form may be a part): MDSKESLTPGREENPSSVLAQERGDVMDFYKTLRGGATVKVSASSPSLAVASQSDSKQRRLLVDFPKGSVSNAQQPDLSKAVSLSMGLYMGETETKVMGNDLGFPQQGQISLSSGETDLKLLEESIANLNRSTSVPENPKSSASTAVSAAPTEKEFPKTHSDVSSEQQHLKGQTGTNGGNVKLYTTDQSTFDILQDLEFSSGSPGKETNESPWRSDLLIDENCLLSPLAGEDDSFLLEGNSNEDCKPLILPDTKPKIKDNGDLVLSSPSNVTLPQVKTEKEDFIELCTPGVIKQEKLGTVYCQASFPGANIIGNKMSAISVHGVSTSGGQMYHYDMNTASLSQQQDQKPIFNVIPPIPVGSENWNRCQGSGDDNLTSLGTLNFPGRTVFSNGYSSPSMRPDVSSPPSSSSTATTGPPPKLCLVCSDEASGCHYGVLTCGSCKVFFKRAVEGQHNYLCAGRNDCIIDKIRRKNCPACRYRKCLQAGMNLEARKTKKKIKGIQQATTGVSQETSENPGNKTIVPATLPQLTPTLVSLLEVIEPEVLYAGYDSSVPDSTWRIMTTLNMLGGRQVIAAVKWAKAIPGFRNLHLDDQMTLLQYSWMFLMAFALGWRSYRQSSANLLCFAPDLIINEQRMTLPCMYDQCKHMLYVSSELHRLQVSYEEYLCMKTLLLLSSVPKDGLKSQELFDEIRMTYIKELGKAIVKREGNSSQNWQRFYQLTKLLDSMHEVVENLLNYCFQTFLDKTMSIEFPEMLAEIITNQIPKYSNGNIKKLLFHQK
Steroid hormone receptor ERR1 (Homo sapiens), sequence (P11474 whole entry, looked up, the tested form may be a part): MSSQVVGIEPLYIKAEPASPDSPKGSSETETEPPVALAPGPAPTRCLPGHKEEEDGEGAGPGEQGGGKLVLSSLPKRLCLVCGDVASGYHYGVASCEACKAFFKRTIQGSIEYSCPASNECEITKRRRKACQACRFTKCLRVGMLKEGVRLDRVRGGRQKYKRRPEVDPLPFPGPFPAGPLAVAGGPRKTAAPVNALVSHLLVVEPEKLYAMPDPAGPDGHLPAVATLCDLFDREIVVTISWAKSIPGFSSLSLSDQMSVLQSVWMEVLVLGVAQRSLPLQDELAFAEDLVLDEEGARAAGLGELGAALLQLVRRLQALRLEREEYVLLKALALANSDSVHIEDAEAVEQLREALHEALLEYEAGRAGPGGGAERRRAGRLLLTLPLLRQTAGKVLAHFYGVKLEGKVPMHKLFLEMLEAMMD
X-box-binding protein 1 (Homo sapiens), sequence (P17861 whole entry, looked up): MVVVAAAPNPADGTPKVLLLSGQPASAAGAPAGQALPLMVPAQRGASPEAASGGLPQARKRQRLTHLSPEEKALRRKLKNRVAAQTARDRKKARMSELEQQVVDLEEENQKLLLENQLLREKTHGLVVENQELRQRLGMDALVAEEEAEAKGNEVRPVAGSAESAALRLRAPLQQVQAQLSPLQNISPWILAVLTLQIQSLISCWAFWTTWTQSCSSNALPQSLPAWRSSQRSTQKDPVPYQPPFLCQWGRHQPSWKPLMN
Transcription factor Sp1 (Homo sapiens), sequence (P08047 whole entry, looked up): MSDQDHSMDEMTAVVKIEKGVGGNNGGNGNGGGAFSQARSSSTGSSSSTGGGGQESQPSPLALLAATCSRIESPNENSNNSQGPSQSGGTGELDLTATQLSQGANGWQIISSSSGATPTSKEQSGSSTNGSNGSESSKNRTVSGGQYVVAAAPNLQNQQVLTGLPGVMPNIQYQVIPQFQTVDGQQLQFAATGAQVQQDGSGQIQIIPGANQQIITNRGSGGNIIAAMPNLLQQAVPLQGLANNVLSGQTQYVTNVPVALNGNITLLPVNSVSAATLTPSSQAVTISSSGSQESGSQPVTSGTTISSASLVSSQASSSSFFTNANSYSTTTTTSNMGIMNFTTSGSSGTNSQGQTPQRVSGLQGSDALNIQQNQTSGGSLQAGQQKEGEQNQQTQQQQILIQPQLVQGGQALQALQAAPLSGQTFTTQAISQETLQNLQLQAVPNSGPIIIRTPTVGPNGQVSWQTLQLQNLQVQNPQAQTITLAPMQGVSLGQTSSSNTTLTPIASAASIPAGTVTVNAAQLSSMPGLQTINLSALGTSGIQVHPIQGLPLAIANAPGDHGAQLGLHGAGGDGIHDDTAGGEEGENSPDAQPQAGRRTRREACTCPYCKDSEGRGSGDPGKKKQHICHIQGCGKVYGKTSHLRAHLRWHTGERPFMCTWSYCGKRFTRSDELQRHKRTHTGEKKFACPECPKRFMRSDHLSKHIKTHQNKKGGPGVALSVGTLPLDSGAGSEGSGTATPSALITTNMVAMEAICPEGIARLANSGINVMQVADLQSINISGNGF
Nuclear receptor subfamily 1 group I member 3 (Homo sapiens), sequence (Q14994 whole entry, looked up, the tested form may be a part): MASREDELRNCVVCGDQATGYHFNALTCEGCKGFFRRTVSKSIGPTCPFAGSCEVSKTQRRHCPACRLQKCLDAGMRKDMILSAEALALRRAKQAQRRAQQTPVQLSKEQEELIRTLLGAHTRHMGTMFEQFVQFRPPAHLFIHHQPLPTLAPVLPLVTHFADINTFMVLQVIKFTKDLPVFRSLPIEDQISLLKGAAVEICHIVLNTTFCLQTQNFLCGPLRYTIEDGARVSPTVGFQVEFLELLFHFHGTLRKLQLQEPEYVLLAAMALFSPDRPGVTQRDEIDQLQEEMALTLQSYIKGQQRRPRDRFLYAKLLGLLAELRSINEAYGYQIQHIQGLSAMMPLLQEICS
Estrogen-related receptor gamma (Homo sapiens), sequence (P62508 whole entry, looked up, the tested form may be a part): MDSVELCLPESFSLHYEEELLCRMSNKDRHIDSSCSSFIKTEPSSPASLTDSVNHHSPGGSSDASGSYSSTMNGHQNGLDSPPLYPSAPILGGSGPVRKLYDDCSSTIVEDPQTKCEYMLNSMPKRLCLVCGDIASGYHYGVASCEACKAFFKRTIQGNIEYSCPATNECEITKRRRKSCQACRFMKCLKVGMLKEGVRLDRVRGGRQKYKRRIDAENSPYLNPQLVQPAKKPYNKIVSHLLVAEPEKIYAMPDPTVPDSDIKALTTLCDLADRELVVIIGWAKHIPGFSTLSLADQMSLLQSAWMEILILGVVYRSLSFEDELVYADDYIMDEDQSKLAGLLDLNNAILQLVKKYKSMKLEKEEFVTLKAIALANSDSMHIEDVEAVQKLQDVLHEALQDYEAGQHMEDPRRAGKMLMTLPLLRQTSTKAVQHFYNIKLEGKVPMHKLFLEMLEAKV

In general, AC50 refers to the midpoint of the concentration-response curve, whichever way the signal moves. On to `COC1=CC(=O)C[C@@H](C)[C@]12Oc1c(Cl)c(OC)cc(OC)c1C2=O`, for which the compound was classed as inactive in [1], in assay [2], in assay [3], in assay [4], in assay [5] and in assay [6]. Moreover, the compound was classed as inactive in [7], in assay [8], in [10], in assay [11], in [12] and in assay [13]. The outcome in [14] and in assay [15] was inactive. For the same compound, the AC50 in assay [9] is 20.4 µM (active).
As to `O=C(c1cc(O)c(O)c(O)c1)c1ccc(O)c(O)c1O`, the compound was called inactive in assay [1], in [2], in [3], in [4], in assay [5] and in [6]. Besides, the compound was classed as inactive in assay [7], in assay [8], in assay [10], in assay [11], in assay [12] and in assay [16]. The compound was classed as inactive in assay [14], in [17] and in assay [18].
As to `Nc1ccc(O)c(C(=O)O)c1`, the compound was called inactive in assay [1], in assay [2], in assay [3], in [4], in assay [5] and in assay [6]. The compound was classed as inactive in assay [7], in [8], in [10], in [11], in [12] and in assay [16]. The compound was called inactive in assay [19], in [14], in assay [15] and in assay [18]. Besides, the AC50 in assay [13] is 44.6 µM (active).
With `O=CC(F)(F)C(F)(F)C(F)(F)C(F)F`, the outcome in assay [1], in assay [2], in [3], in [4], in assay [5] and in assay [6] was inactive. Further, the compound was called inactive in assay [7], in assay [8], in [9], in assay [10], in assay [11] and in [12]. Moreover, the compound was called inactive in assay [19], in assay [14], in [20], in [17] and in assay [18].
Take `COC(=O)C(F)(F)C(F)(F)C(F)(F)F`: the call in assay [1], in assay [2], in assay [3], in [4], in [5] and in assay [6] was inactive. In addition, the compound was called inactive in assay [7], in assay [8], in assay [10], in assay [11], in assay [12] and in assay [13]. The compound was called inactive in [14], in assay [15], in assay [20] and in assay [18].
For the compound `CC(=O)Nc1ccc(S(N)(=O)=O)cc1`, the result in assay [1], in assay [2], in assay [3], in assay [4], in assay [5] and in [6] was inactive. In addition, the result in [7], in assay [8], in assay [10], in assay [11], in assay [12] and in assay [13] was inactive. For the same compound, the outcome in [19], in assay [14], in assay [15] and in assay [20] was inactive.
In the case of `C=CC(=O)OCC(CO)(COCC(COC(=O)C=C)(COC(=O)C=C)COC(=O)C=C)COC(=O)C=C`, the outcome in [1], in assay [2], in [7], in assay [8], in assay [10] and in assay [11] was inactive. Further, in assay [13], the result was inactive. The half-maximal activity concentration (AC50) is 2.71 µM (active) in assay [3]; 5.94 µM (active) in [4]; 3.37 µM (active) in assay [5]; 2.85 µM (active) in [6]; 0.426 µM (active) in [9]; 0.722 µM (active) in [12]. Also, the AC50 in [14] is 2.87 µM (active).
